Data: PubChem BioAssay AID504652 (National Center for Advancing Translational Sciences (NCATS), 2011)
In all, about 360,000 compounds went through this assay and about 11,000 (3.1%) were called active. Cut-off read from the data, not from the text of the source: active = activity change below about -30%; inactive = the rest. The full list was thinned out, with actives kept by preference.

Biological target: D(1A) dopamine receptor (Homo sapiens) (UniProt P21728)
Assay: Antagonist of Human D 1 Dopamine Receptor: qHTS
Conditions: HEK293 TREx D1 cells, calcium flux, dopamine EC80; at 10 µM; hits give low values
Outline: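 Tetracycline-induced HEK293 T-REx cells with force-coupled D1 receptor were loaded with a no-wash calcium dye. Compound was added after a 10 s baseline and read kinetically for 180 s; EC80 dopamine was then added and calcium flux followed another 180 s.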
% is set by controls: 0 for no effect and ±100 for the full control effect.

Chain of D(1A) dopamine receptor (Homo sapiens) (P21728 whole entry, looked up): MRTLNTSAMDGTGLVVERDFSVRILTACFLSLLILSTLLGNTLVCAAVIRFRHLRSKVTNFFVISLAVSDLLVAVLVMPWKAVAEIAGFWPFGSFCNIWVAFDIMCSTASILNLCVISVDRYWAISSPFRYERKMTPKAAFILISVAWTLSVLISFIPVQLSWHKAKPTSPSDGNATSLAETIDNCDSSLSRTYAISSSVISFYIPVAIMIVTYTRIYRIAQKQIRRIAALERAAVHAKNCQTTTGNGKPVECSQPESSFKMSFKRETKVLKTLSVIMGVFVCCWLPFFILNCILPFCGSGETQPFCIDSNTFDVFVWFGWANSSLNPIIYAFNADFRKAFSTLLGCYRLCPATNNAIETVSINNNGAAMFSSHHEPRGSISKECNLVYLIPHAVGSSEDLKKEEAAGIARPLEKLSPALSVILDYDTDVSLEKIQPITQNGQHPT

Activity change, negative = inhibition, inactive:
O=C(O)c1cc(S(=O)(=O)N(Cc2ccccc2)c2cccc(C(F)(F)F)c2)ccc1Cl 3.45%
CCCn1c(NCc2ccc(N(CC)CC)cc2)nc2ccccc21 7.83%
Cc1cccc(OCC(=O)NC2CC(C)(C)NC(C)(C)C2)c1 0.221%
CC(C)c1ccc(OCC(=O)N(Cc2ccc(N(C)C)cc2)C2CCS(=O)(=O)C2)cc1 (stereo unspecified) 12%
Cc1c(Cl)cccc1NC(=O)C1CCCN(C(=O)c2cnn(-c3ccccc3)c2-n2cccc2)C1 (stereo unspecified) 7.6%
C[C@H](NC(=O)c1nc[nH]c1C(=O)NCC(=O)OC(C)(C)C)C(=O)OCc1ccccc1 -24.2%
CSc1ncccc1C(=O)Nc1ccc(C)cn1 25.9%
COc1ccccc1CN1CCC(CNC(=O)c2cnn(-c3ccccc3Cl)c2C2CCN(C(=O)OC(C)(C)C)CC2)CC1 -9.9%
CCOc1ccc(NC(=O)CCC(=O)N2CC(C)Oc3ccc(C)cc32)cc1 (stereo unspecified) -0.916%
Cc1ccc(NC(=O)Cn2c(=O)n(-c3ccccc3)c(=O)c3c4c(sc32)CCCC4)cc1 -4.05%
COc1cc(C(=O)OCC(=O)NC(C)CCc2ccccc2)cc(OC)c1OC (stereo unspecified) 0.765%
CCc1ccc(NC(=O)CSc2nc3c([nH]c4ccccc43)c(=O)n2-c2cccc(OC)c2)cc1 -24.8%
COc1cccc(NS(=O)(=O)c2ccc(-c3coc(C)n3)cc2)c1 -22%
Cc1ccc(CCNC(=O)c2ccc3c(c2)nc2n3CCC(C)C2)cc1 (stereo unspecified) -13.4%
CCCCN(CCCNC(=O)c1cc(Nc2ccccc2OC)nc2ccccc12)c1ccccc1 -1.02%
CC1CCN(S(=O)(=O)c2ccc3ncn(CC(=O)N(C)C4CCCCC4)c(=O)c3c2)CC1 -7.06%
CCOC(=O)C1=C(CCc2ccccc2)NC(=O)NC1c1ccc2ccccc2c1 (stereo unspecified) 13.1%
CC1CCN(S(=O)(=O)c2ccc3c(c2)N(CC(=O)NCCc2ccccc2)C(=O)CO3)CC1 1.55%
Cc1ccc2sc(NNC(=O)c3ccc4c(c3)OCCO4)nc2c1C 23.4%
CCC(C)Nc1oc(-c2ccc(COc3ccc(Cl)cc3)o2)nc1C#N (stereo unspecified) -2.28%
COc1ccc(-c2nc(SCC(=O)N3CCCCC3C)n[nH]2)cc1 (stereo unspecified) 9.65%
Cc1ccc2oc(C(=O)Nc3ccc(S(=O)(=O)N4CCCCCC4)cc3)cc(=O)c2c1 -13.8%
CCC(=O)N1CCN(c2ccccc2NC(=O)COc2cccc(C)c2C)CC1 3.4%
O=C(CSc1nccn1-c1ccc(F)cc1)Nc1cccc2ccccc12 43.1%
COc1ccc(-c2ccc(=O)n(CC(=O)Nc3ccc(Br)cc3F)n2)cc1 27.5%
Cc1nc2ccn(Cc3cccs3)c(=O)c2cc1C(=O)NCc1ccc(Cl)cc1 -27.7%
CCCOc1cccc(C(=O)Nc2cccc(NC(=O)c3ccc(C(C)(C)C)cc3)c2)c1 -1.05%
Cc1ccc(CCNC(=O)c2ccc(CNS(=O)(=O)c3ccc(C)cc3)cc2)cc1 -6.27%
Cc1cccc(NC(=O)CN(c2ccc(C(C)C)cc2)S(=O)(=O)c2c(C)nn(C)c2C)c1C -5.46%
COc1cccc(C(O)Cc2nc3ccccc3n2C)c1OC (stereo unspecified) 5.85%
CCN(CC)CCN(C(=O)c1cc(Cl)sc1Cl)c1nc2cc3c(cc2s1)OCO3 -2.46%
COc1ccc(OCc2ccc(-c3nc(C#N)c(N4CCN(c5ccccc5)CC4)o3)o2)cc1 -27.6%
CCCCn1cc(S(=O)(=O)c2ccc(OCC)cc2)c(=O)c2cc(OC)c(OC)cc21 4.22%
CCN(c1ccc(Cl)cc1)S(=O)(=O)c1nnc(NC(=O)c2ccco2)s1 -1.57%
O=C(Cn1c(=O)nc(-c2ccccc2)c2cc(Cl)ccc21)NCc1ccc(Cl)cc1 7.3%
CCS(=O)(=O)N1CCc2cc(C(=O)NCc3ccc(OC)cc3)ccc21 1.59%
COc1cc(NC(=O)CCS(=O)(=O)c2ccc3c(c2)oc(=O)n3C)cc(OC)c1 -5.28%
COc1ccc(CNC(=O)c2ccc(NC(=O)N3CC4CCCN4c4ccccc43)cc2)cc1 (stereo unspecified) 40.5%
O=C(NCCNc1ccc([N+](=O)[O-])cc1Cl)c1ccccc1F -1.54%
Cc1oc2ncn(CC(C)C)c(=O)c2c1C(=O)N1CCN(c2ccccc2F)CC1 -5.83%
CCCCCCCCCCCC(=O)O -4.71%
CCOc1ccccc1C(=O)Nc1ccc2c(c1)N(C)C(=O)c1ccccc1S2 -16.7%
Cc1ccc(NS(=O)(=O)c2ccc(C(=O)NCCCN3CCOCC3)cc2)cc1 26.5%
COc1ccc(-c2nc3c(c(SCC(=O)Nc4ccc(C(=O)O)cc4)n2)Cc2ccccc2O3)cc1 -4.63%
CCOc1ccc(CCNC(=O)c2c(C)oc3ncn(C)c(=O)c23)cc1 3.92%
Cc1cc(OCCN2CCCC2)cc(C(C)C)c1 -2.52%
COC(=O)c1ccccc1NS(=O)(=O)c1ccc2[nH]c(=O)[nH]c2c1 9.8%
Cc1ccc(-n2ncc(C(=O)N(C)Cc3ccccc3)c2-n2cccc2)cc1 -9.92%
COc1ccc(OC)c(-n2nnc(-c3nc(-c4cc(OC)c(OC)c(OC)c4)no3)c2C)c1 -6.72%
COc1ccc(OCCn2cc(C(=O)C3CCCCC3)c3ccccc32)cc1 10.3%
CC(=O)Nc1ccc(NC(=O)CSc2nnc3c4cc(Br)ccc4n(C)c3n2)cc1 -2.66%
Cc1ccccc1C(=O)Nc1sc2c(c1C(=O)N1CCC(C)CC1)CCCC2 5.36%
COc1ccc(C(=O)NCCn2nc(C)cc2C)cc1OC1CCN(C(C)=O)CC1 1.96%
O=C(CN1C(=O)COc2ccc(S(=O)(=O)N3CCCCCC3)cc21)N1CCN(c2cccc(C(F)(F)F)c2)CC1 -0.903%
Cc1ccccc1NC(=O)Cn1c(=O)n(Cc2ccco2)c(=O)c2ccc(C(=O)NC3CCCC3)cc21 -18.2%
Cc1cccc(NC(=O)c2ccc3nc(C(C)C)oc3c2)c1C 9.09%
CCc1nnc2c3ccccc3nc(N3CCN(c4ccc(C)cc4C)CC3)n12 -4.28%
Cc1ccc(C(=O)NC2CCN(C#N)CC2)cc1 -16%
CCOC(=O)c1ccc(NC(=O)CCS(=O)(=O)c2ccc(C)cc2)cc1 2.9%
FC(F)(F)c1cc(Nc2nc3ccccc3c3nncn23)ccc1Cl -0.606%
O=C(CCC(=O)N1CCCC1)Nc1ccc([N+](=O)[O-])cc1 15.5%
CCn1cc(C(=O)NCC2COc3ccccc3O2)c2cc(OC)c(OC)cc2c1=O (stereo unspecified) 13.1%
COc1cc(-c2noc(-c3ccc(N4CCCC4)c([N+](=O)[O-])c3)n2)cc(OC)c1OC -3.41%
CCOc1ccc(N2CC(C)Cn3c2nc2c3c(=O)n(Cc3c(F)cccc3Cl)c(=O)n2C)cc1 (stereo unspecified) -2.48%
c1cnn(-c2cc(N3CCOCC3)ncn2)c1 3.42%
O=C(Cn1cnc2c(cnn2-c2ccc(F)cc2)c1=O)NCCc1ccccc1 -6.16%
CSc1nc(=O)c2c(n1C)NC(=O)CC2c1ccccc1OC(C)C (stereo unspecified) 2.77%
COc1ccc(CCNc2ncnc3nc[nH]c23)cc1OC -23.9%
CCCc1nn2c(=O)cc(COC(=O)c3ccc(NC(=O)COc4ccc(F)cc4)cc3)nc2s1 -16.4%

Activity change, negative = inhibition, active:
COc1ccc(CNC(=O)C2CCN(S(=O)(=O)N3CCOCC3)CC2)cc1 -42.3%
COc1ccc(Cl)cc1NC(=O)Cn1nc(-c2ccc(C)cc2)n(C)c1=S -37.4%
Cc1ccc(CCNC(=O)Cn2c(-c3cccs3)cc3cc(F)ccc32)cc1 -40.1%
Cc1nc(C)c(-c2csc(NCCc3ccccc3)n2)s1 -71%
Nn1c(SCC(=O)NC(=O)NC2CCCC2)nnc1-c1ccccc1F -31.8%
COc1cccc(NC(=S)N(CCc2c(C)[nH]c3ccccc23)Cc2ccco2)c1 -45.7%
COCC(C)NS(=O)(=O)c1ccc(N2CCCCS2(=O)=O)cc1 (stereo unspecified) -32.2%
CCOC(=O)c1cccc(NC(=O)C2CCCN(S(=O)(=O)c3cnc[nH]3)C2)c1 (stereo unspecified) -31.2%
Fc1ccccc1CNC(=S)Nc1ccc(Cl)cc1 -38.1%
COc1cccc(CN(C)CC2CCCN(CCc3ccc(Cl)cc3)C2)c1OC (stereo unspecified) -79.9%
C[C@H](NC(=O)c1nc[nH]c1C(=O)N[C@@H](C)C(=O)OC(C)(C)C)C(=O)OC(C)(C)C -89.3%
CCN(Cc1ccncc1)C(=O)c1cccc(S(=O)(=O)N2CCOCC2)c1 -44.2%
COc1ccc(C2N=C(N)N=C(N)N2c2ccccc2)cc1OC (stereo unspecified) -44.6%
CCCCC(=O)NNC(=S)NC(=O)C(c1ccccc1)c1ccccc1 -50.5%
COc1ccc(NC(=O)/C(Cl)=C(/Cl)S(=O)Cc2ccc(C)cc2)cn1 (stereo unspecified) -37.4%
CCCCCOC(=O)NCCOC(=O)Nc1ccc(C(=O)OCC)cc1 -34.7%
O=C1c2cccc3c([N+](=O)[O-])ccc(c23)C(=O)N1CC1CCCO1 (stereo unspecified) -30.6%
